# Compound activity as filed in PubChem BioAssay.
# Hits are enriched below; roughly 18% of the tested compounds scored in any of these assays.
# TDP1 cell noCPT: qHTS for Inhibitors of human tyrosyl-DNA phosphodiesterase 1 (TDP1): qHTS in cells in absence of CPT; 420,000 tested, 15% active; DT40 Tdp1-/- hTDP1 cells, no CPT, ATP luminescence, 48 h; Potency, µM (top dose mostly 46.2 µM), inactives show at the highest dose activity change, negative = growth inhibition, most hits filed as inhibitors; AID 686978, 2013; note: potency is the fitted concentration of half-maximal effect; nearly all actives have a fitted effect of over 55% in size
#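 Growth of hTDP1-complemented DT40 Tdp1-knockout cells is measured by ATP luminescence after at least 48 hr compound exposure at 37 °C, with DMSO substituting for the 20 nM CPT used in the parallel screen.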
# CtBP-E1A blk: blocks the CtBP interaction with E1A; activity change, % (test concentration not listed); AlphaScreen GST-E1A/His-CtBP binding, 1536-well; active compounds read low; 340,000 tested, 0.49% active; AID 651724; in the data active = activity change below about -65%; inconclusive = mostly about -30% to -63%
#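 Protein mix (5X: 125 nM each GST-E1A, His-CtBP) was incubated with pinned compound 2 h at 37 deg C in dark, in 50 mM Tris pH 8.0 buffer with 300 mM NaCl. Glutathione donor and nickel acceptor beads followed; AlphaScreen signal read after 1 h.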
# DT40 TDP1 CPT: growth inhibition of DT40 Tdp1-/-;hTDP1 cells with camptothecin (screen for TDP1 inhibitors) | 420,000 tested, 12% active | AID 686979 | chicken DT40 Tdp1-/-;hTDP1 cells + 20 nM CPT, ATP luminescence, 48 h | Potency, µM (top dose mostly 46.2 µM), without a hit: at the top dose activity change, negative = growth inhibition, most hits filed as inhibitors; note: potency is the fitted concentration of half-maximal effect; nearly all actives have a fitted effect of over 55% in size
#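 Chicken DT40 Tdp1-/- cells complemented with human TDP1, 400 cells/well, exposed to compounds plus 20 nM camptothecin for at least 48 h at 37 C; viability read as ATP content by CellTiter-Glo luminescence.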
# TDP1 block: TDP1 (human) enzyme inhibition; recombinant TDP1, AlphaScreen DNA substrate cleavage; Potency, µM (titrated, usually from 130 µM), without a hit: at the top dose activity change, negative = inhibition, hits mostly inhibitors; 350,000 tested, 0.28% active; note: potency is the fitted concentration of half-maximal effect; nearly all actives have a fitted effect of over 40% in size
#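 E. coli-derived human Tdp1, 1 nM final. Cpd preinc 15 min RT; substrate 15 nM final, 5 min RT; AS bead mix 10 ug/ml final, 10 min RT. Signal loss = tyrosine-FITC cleavage. No-enzyme wells = max signal.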
# IL-1B inflam inh: inflammasome signaling inhibition, IL-1 beta readout. THP-1 LPS/ATP IL-1B secretion, AlphaLISA, 16 h; active compounds read low. 360,000 tested, 4.7% active. AID 743279. activity change, % at 57.5 µM; in the data active = activity change below about -50%; inconclusive = mostly about -30% to -49%
#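 Secreted IL-1B measured by AlphaLISA bead assay after 16 h compound exposure of THP-1 cells; compounds (final up to 57.5 uM) added 1 h before LPS (250 ng/mL) and ATP (1.25 mM) stimulation; lower signal means less secretion.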
# Six1-Eya2 inh: inhibitors of human Six1/Eya2 interaction; AlphaScreen GST-Six1/His-Eya2 binding, biochemical; active compounds read low; Q15475+O00167; 360,000 tested, 0.56% active; activity change, % (test concentration not listed); AID 651725; in the data active = activity change below about -65%; inconclusive = mostly about -30% to -63%
# Target sequence (O00167 whole entry, looked up): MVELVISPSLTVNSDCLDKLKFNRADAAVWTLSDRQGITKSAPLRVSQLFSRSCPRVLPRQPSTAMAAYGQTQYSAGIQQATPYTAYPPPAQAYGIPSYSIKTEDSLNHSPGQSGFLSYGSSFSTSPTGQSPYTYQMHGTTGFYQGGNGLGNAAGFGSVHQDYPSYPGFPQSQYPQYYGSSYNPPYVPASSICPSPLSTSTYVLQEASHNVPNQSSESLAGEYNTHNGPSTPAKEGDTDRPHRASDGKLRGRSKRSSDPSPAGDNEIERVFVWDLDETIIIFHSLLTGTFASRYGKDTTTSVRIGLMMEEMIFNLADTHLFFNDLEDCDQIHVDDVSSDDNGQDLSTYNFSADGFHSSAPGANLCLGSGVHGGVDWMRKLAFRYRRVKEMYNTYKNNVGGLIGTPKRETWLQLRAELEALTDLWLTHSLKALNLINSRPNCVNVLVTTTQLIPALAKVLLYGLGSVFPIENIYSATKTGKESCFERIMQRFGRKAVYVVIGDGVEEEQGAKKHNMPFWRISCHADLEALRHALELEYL
# Target sequence (Q15475 whole entry, looked up): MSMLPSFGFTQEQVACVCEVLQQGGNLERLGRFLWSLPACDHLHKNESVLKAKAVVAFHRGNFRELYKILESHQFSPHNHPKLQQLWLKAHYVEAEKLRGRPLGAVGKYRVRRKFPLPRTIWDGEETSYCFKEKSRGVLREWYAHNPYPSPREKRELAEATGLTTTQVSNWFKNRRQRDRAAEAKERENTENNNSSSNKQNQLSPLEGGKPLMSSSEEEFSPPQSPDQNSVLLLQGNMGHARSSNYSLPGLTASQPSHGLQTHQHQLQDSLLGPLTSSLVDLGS
#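 AlphaScreen with GST-Six1 and His-Eya2 (5X mix: 250 nM and 500 nM), glutathione donor and nickel acceptor beads; buffer 50 mM Tris pH 8.0, 300 mM NaCl, 1 mM TCEP; 1 h at 37 C in the dark.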
# Numbers without * were called inactive; ? = inconclusive; · = no result given; ! = not confirmed by another sample; [ ] = dose if it differs, or a comment. Unless noted, calls come from the whole dose curve; as a rule, active = well fitted curve in the direction sought with a large enough effect; inconclusive = small, poorly fitted or top-dose-only effect, or another doubt; inactive = no such curve, though single readings can be large; an effect the other way counts as inactive or inconclusive. % is set by controls: 0 for no effect and ±100 for the full control effect.
SMILES,TDP1 cell noCPT,CtBP-E1A blk,DT40 TDP1 CPT,TDP1 block,IL-1B inflam inh,Six1-Eya2 inh
CCCn1c(C(=O)c2ccccc2)nc2ccccc21,-13%,97,-17%,-5%,-23,30
COc1cccc2c1N=C1CCCC3CN(C(C)=O)CCC123 (centres undefined),-10%,6,-7%,·,-1,-3
C1=C(c2c[nH]c3ccccc23)CCN(Cc2ccccc2)C1,4.6µM*,2,9.2µM*,0%,0,-22
O=[N+]([O-])c1cccc2ccccc12,·,·,·,10%,·,·
COc1cc2c(cc1OC)[C@H]1C(=O)c3ccc4c(c3O[C@H]1CO2)C[C@@H](C(C)(C)O)O4,12µM*,-13,15µM*,1%,19,1
CN1CCC(OC(=O)Cc2ccccc2)CC1,2%,·,4%,-5%,13,0
CCc1ccccc1NC(=O)C1CCCN(c2ncnc3onc(C)c23)C1 (centres undefined),9.2µM*,·,18µM*,3%,·,·
Cc1cc(C)c(S(=O)(=O)N2Cc3ccccc3-n3nncc3C2)c(C)c1,2.1µM*,1,5.2µM*,·,11,-8
COC(=O)C1=C(c2ccccc2OCc2ccccc2)C[C@@H]2CC[C@H]1N2C(=O)NCc1ccc(N(C)C)cc1,?,?,?,7%,?,?
CCN(c1ccccc1)S(=O)(=O)c1ccc(C(=O)NCC(c2ccccc2OC)N2CCCC2)cc1 (centres undefined),?,-8,?,·,6,3
Nc1c(C(=O)Nc2ccc(Cl)cc2)sc2nc3c(cc12)N1CCC3CC1,16µM*,·,?,-7%,·,·
COc1ccc(NC(=O)CCn2cnc3onc(-c4ccc(F)cc4)c3c2=O)cc1OC,2.9µM*,·,2.9µM*,1%,·,·
CC1C(=O)OC2O[C@]3(C)CC[C@H]4C(C)CCC1[C@]24OO3 (some centres undefined),1.2µM*,·,7.3µM*,9%[56.1 µM],·,·
CCC(=Nc1ccccc1N)c1c(O)[nH]c(=O)[nH]c1=O,8%,-2,0%,·,7,2
CCC(=O)CCCCC[C@@H]1NC(=O)[C@H]2CCCCN2C(=O)[C@H]([C@@H](C)CC)NC(=O)[C@H](Cc2cn(OC)c3ccccc23)NC1=O,·,·,·,15%,·,·
O=c1nc(/C=C/c2ccc(Cl)cc2Cl)cc(C(F)(F)F)[nH]1,?,·,-13%,6%,-87*,-17
CCc1ccc(-n2nc(C)c3c2NC(=O)CSC3c2ccc(OC)cc2OC)cc1 (centres undefined),23µM*,·,18µM*,-6%,·,·
C[C@]12Cc3nonc3C[C@@H]1CC[C@@H]1[C@@H]2CC[C@@]2(C)[C@H]1CC[C@]2(C)O,?,·,-7%,·,·,·
COc1ccccc1N1CCN(Cc2cccc(OC)c2O)CC1,-20%,2,?,-2%,0,-3
CN1C(=O)c2ccccc2Sc2ccc(C(=O)N3CCC4(CC3)OCCO4)cc21,-3%,1,-22%,4%,1,-1
C[N+](C)(C)CC#CCOC(=O)Nc1cccc(Cl)c1,?,1,?,8%,-4,-3
Cc1cccc(CN2CC=C(c3noc(CCC(=O)Nc4ccc(C)c(F)c4)n3)CC2)c1,13µM*,·,16µM*,8%,·,·
O=C(N/N=C/c1cccnc1)c1ccc(NC(=O)C(c2ccccc2)c2ccccc2)cc1,12µM*,-2,7.3µM*,8%,31,-15
Cc1ccc(CN2CCCN(Cc3ccc(C)cc3)S2(=O)=O)cc1,2%,44,-13%,·,-9,22
O=C(N/N=C/c1c(O)n(Cc2ccc(F)cc2)c(=O)[nH]c1=O)c1ccccc1O,?,?,13µM*,11%,35,-88*
SMILES,TDP1 cell noCPT,CtBP-E1A blk,DT40 TDP1 CPT,TDP1 block,IL-1B inflam inh,Six1-Eya2 inh
CCc1ccc(OCC(=O)Nc2cc3oc4ccccc4c3cc2OC)cc1,?,·,?,-2%,·,·
COc1ccc(-n2c(-c3ccc(C)cc3)nc3ccccc3c2=O)cc1,15µM*,3,15µM*,2%,-19,-1
NC(=S)c1cn(C2OC(CO)C(O)C2O)c2ncnc(N)c12 (centres undefined),0.16µM*,·,0.13µM*,3%,-100*,-17
COc1ccccc1/C=C1\C(=O)NC(=S)N(c2ccccc2)C1=O,20%,-3,-1%,·,0,-3
O=c1[nH]c(=O)n(Cc2ccccc2)c(O)c1C=NCCCO,0%,-4,-7%,-3%,3,8
CNCC(O)c1ccc(OC(=O)C(C)(C)C)c(OC(=O)C(C)(C)C)c1 (centres undefined),?,0,9µM*!,·,?,1
COC(=O)C1=C(c2ccc(OC(F)(F)F)cc2)C[C@@H]2CC[C@H]1N2C(=O)NC1CCCCC1,16µM*,-23,?,2%,-14,-5
CCc1ccc(NC(=O)c2ccc3oc(=O)n(Cc4ccccc4)c3c2)cc1,18µM*,·,?,1%,·,·
CCOc1cc(C2NCc3ccccc3-n3cccc32)ccc1OC (centres undefined),-27%,-1,-17%,·,?,-23
CCCCC/C(=N/O)c1c(C)[nH]c2ccccc12,?,-2,-27%,6%,-62*,2
COC(=O)C1=C(c2ccc(F)cc2OCc2ccccc2)C[C@@H]2CC[C@H]1N2C(=O)NCCN1CCOCC1,?,-25,-16%,1%,8,0
CSc1cccc(CNC(=O)C2CCC(=O)N(Cc3cccc(C(F)(F)F)c3)C2)c1 (centres undefined),-6%,-14,?,0%,-11,0
N#CCCn1cc(C(=O)Nc2ccccc2Cl)c(-c2ccc([N+](=O)[O-])cc2)n1,?,0,-9%,2%,-10,1
COC(=O)C1=C(c2ccc(OCc3ccccc3)cc2)C[C@@H]2CC[C@H]1N2C(=O)NCc1ccc2[nH]ccc2c1,?,-1,?,·,-4,-13
CC(=O)[C@H]1CCC2C3CC[C@H]4C[C@H](O)CC[C@]4(C)C3CC[C@@]21C (some centres undefined),·,·,·,7%[56.1 µM],·,·
O=C(NN=Cc1ccc(N(CCCl)CCCl)cc1)c1cc(=O)[nH]c(=O)[nH]1,?,-22,?,·,10,-13
COC(=O)C1=C(c2ccc(F)cc2OCc2ccccc2)C[C@@H]2CC[C@H]1N2C(=O)N1CCCC1,5.8µM*,5,6.5µM*,0%,12,-4
